# From PubChem
# GPR151 activ: activates the human receptor GPR151; Q8TDV0; PathHunter beta-arrestin GPR151 cells, luminescence; activation, % at 11.2 µM; 1% of 650,000 active; in the data active means activation above about 4.9%;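 further: 0% = median of compound wells and 100% = cells with positive control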
# FBW7 act: human FBW7 E3 ligase activation, primary screen; AlphaScreen FBW7–phospho-cyclin E peptide binding, activator screen; 0.13% of 650,000 active; normalized activity (activation), % at 26.1 µM; in the data active means normalized activity above about 1.9%;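 further: purified mutant Fbw7 with reduced substrate affinity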
# TEAD-YAP inh: TEAD-YAP interaction inhibition; HEK-TIYL cells, TEAD-Gal4/YAP UAS-luciferase luminescence; inhibition, % at 9.12 µM; 1.4% of 640,000 active; in the data active means inhibition above about 32%;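 further: 0% = median of test compound wells and 100% = reference inhibitor wells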
# MITF primary: blocks human microphthalmia-associated transcription factor | 0.91% of 650,000 active | AID 1259374 | inhibition, % at 2.6 µM | AlphaScreen MITF homodimerization, bead proximity signal | O75030; in the data active means inhibition above about 50%;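 further: 0% = vehicle wells with protein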
# Target sequence (O75030 whole entry, looked up): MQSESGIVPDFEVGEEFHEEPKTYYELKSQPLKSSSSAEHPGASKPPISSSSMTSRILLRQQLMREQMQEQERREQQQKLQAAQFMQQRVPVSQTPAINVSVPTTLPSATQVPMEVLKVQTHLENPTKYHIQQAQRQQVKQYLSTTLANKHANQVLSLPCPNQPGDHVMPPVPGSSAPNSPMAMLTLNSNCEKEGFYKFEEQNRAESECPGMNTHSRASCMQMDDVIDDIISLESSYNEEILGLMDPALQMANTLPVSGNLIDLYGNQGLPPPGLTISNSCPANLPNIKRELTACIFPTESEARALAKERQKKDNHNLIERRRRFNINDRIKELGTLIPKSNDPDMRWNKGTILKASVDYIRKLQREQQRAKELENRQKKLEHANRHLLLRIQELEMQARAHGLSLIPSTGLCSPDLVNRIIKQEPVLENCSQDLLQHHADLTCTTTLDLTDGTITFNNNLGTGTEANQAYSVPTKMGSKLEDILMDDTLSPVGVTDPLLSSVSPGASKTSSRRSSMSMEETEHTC
# MITF confirm: human MITF inhibition, confirmation; inhibition, % at 2.6 µM; shares compounds with MITF primary; AID 1259372; AlphaScreen MITF homodimerization, biotin/His-MITF beads; 16% of 4,700 active;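 active means inhibition above a cutoff derived from the DMSO control wells, cut at about 28% in these data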;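 further: 0% = MITF dimer wells with DMSO only; inhibitors lower the bead chemiluminescence by keeping MITF from dimerizing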
# AlphaScreen DR: optically interferes with AlphaScreen signal in dose response. shares compounds with MITF primary. AlphaScreen optical interference counterscreen, cell-free. IC50, µM. 6% of 480 active. AID 1259373; call rule not given here
# AlphaScreen intf2: AlphaScreen optical interference, counter-screen | shares compounds with MITF primary | AID 1259376 | LysRS AlphaScreen counterscreen, signal interference, triplicate | inhibition, % at 2.6 µM | 7.6% of 4,700 active;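 active means inhibition above a cutoff derived from the DMSO control wells, cut at about 30% in these data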
# * marks the source's active call; other numbers are inactive results; . = no result given. In the library only some 3.5% were active in any assay of this set; here they are far more common.
SMILES,GPR151 activ,FBW7 act,TEAD-YAP inh,MITF primary,MITF confirm,AlphaScreen intf2,others
O=C(N/N=C/c1cccc2cccnc12)c1ccccc1,-1.4,-1.6,-13.7,57.3*,77.6*,100.3*,
CCN1CCN(c2cc(C)c3ccc(OC)cc3n2)CC1,0.8,-0.2,-2.0,64.5*,1.2,7.3,
c1ccc(Nc2nc(Nc3cnccn3)nc3c2ncn3-c2ccsc2)cc1,-0.4,0.0,-37.2,-11.0,.,.,
CN(CCOc1ccccc1)CC(=O)Nc1ccc(C(F)(F)F)cc1,-1.4,-0.2,0.1,66.1*,-16.6,1.8,
O=C1c2ccc([N+](=O)[O-])cc2C(=O)N1c1ccc(O)cc1,1.8,-0.1,6.5,-4.5,.,.,
COc1cc2nc(CN3CCCCCCC3)[nH]c(=O)c2cc1OC,-0.3,0.2,-1.3,7.8,.,.,
Clc1ccc(N2CCN(Cc3cccnc3)CC2)cc1,-0.5,-0.1,-3.0,51.8*,-2.3,8.0,
COc1cccc(C(=O)N2CCN(Cc3ccc(C)cc3)CC2)c1,-0.1,0.7,-4.9,57.6*,10.1,12.5,
Fc1cc(-c2nc(Nc3ccc(N4CCOCC4)cc3)ncc2F)cc(N2CCOCC2)c1,0.8,-0.2,1.2,-2.3,.,.,
CCn1c2ccccc2c2cc(CN3CCN(C(=O)c4cccnc4)CC3)ccc21,0.0,0.0,-3.9,58.0*,3.3,2.7,
CCn1c2ccccc2c2cc(CN3CCN(Cc4ccccc4Br)CC3)ccc21,-0.4,-0.2,-0.2,75.7*,16.0,16.4,
COc1ccc(CN2CCN(Cc3cccc4ccccc34)CC2)cc1Br,-0.9,0.3,-7.8,71.9*,0.5,-2.1,
CNC(=O)c1ccccc1Nc1nc(Nc2ccc(-n3cnc(N4CCOCC4)n3)cc2)ncc1Cl,0.6,0.1,31.2,19.9,.,.,
CCOC(=O)CC(=O)CSc1nc2sc(C(=O)OCC)c(C)c2c(=O)n1CCC1=CCCCC1,-1.3,-0.1,1.4,-12.7,.,.,
CSc1nc(N)nc(SCC(=O)c2ccccc2)c1C#N,0.0,0.0,-21.6,-9.1,.,.,
CCOc1ccc(S(=O)(=O)NCc2ccccc2)c2ccccc12,-1.2,0.1,5.3,-3.6,.,.,
Oc1ccc(Br)cc1C1CC(c2ccc(Cl)cc2)=NC(c2cccc(F)c2)N1 (stereo not given),1.0,-0.1,20.2,2.2,.,.,
Cc1ccc(C(=O)Nc2ccc(Cl)cc2)cc1S(=O)(=O)N1CCOCC1,-0.2,-0.1,-9.3,-6.9,.,.,
Ic1ccc(-c2cn3c(n2)sc2ccccc23)cc1,0.7,1.1,-37.7,14.3,.,.,
CN1CCCN(c2cc(-c3ccc(OC4CCCCO4)cc3)ncn2)CC1 (stereo not given),-0.5,-0.3,3.9,20.9,.,.,
O=C(NC1CCCCC1)c1nn2c(c1Br)NC(c1cccs1)CC2C(F)(F)F (stereo not given),1.1,0.1,-0.6,59.9*,-8.7,-8.8,
N#CCSc1nc2ccccc2c(=O)n1NC(=O)c1ccccc1,-8.0,-0.1,82.5*,66.9*,1.9,10.3,
Cc1ccc(CN2CCN(c3ccc([N+](=O)[O-])cc3)CC2)s1,0.0,0.6,2.1,70.3*,-3.0,2.7,
COc1ccc(CN2CCN(Cc3ccc(SC)cc3)CC2)cc1OC,1.7,-0.2,34.9*,75.5*,19.9,18.9,
CC(C)(C)C(=O)Nc1cccc(-c2nc3ncccc3o2)c1,-1.8,-0.1,-12.0,1.3,.,.,
SMILES,GPR151 activ,FBW7 act,TEAD-YAP inh,MITF primary,MITF confirm,AlphaScreen intf2,others
CCN(CC)C(=S)SCc1c(C)c(C)c(Br)c(C)c1C,0.8,0.0,8.2,52.0*,3.3,6.7,
O=C(CN1CCCC1)Nc1c2c(nc3c1CCC3)CCC2,0.0,-0.5,0.5,75.7*,2.1,-5.0,
CCC[C@@H]1NC(=O)[C@H]2CN(C(=O)NCc3ccccc3)CCN2C1=O,2.7,0.0,5.4,75.0*,71.0*,-4.2,AlphaScreen DR=>6.48
Cc1cccc(NC(=O)CSc2ccc(-c3ccccn3)nn2)c1,-3.1,-0.2,-3.1,56.9*,76.1*,99.3*,
CCOC(=O)CS(=O)(=O)c1ccc(C(=O)NCCc2ccccc2)cc1[N+](=O)[O-],-0.8,0.0,-9.0,-5.5,.,.,
Cc1nc(NC(C)c2ccccc2)cc(-c2cncc(Br)c2)n1 (stereo not given),1.6,-0.2,-5.7,-7.1,.,.,
CCN1CCN(C(C)C(=O)NCc2ccc(OC)cc2)CC1 (stereo not given),0.9,-0.1,-6.8,25.3,.,.,
FC(F)(F)c1cccc(Nc2nccn3c(-c4cccs4)cnc23)c1,0.5,-0.2,-3.5,15.0,.,.,
CN1CCN(CCCCN2C(=O)c3ccccc3C2=O)CC1,0.1,0.1,1.9,86.6*,11.7,-0.1,
COc1ccc(CCNc2nc(-c3ccc(N4CCOCC4)nc3)nc3c2ncn3-c2ccsc2)cc1,1.3,0.3,-0.7,-1.0,.,.,
O=C(OC1CCCC1=O)c1ccc(N2CCCC2=O)cc1 (stereo not given),-1.7,0.0,-20.9,62.4*,44.4*,9.6,AlphaScreen DR=>7.22
Cc1ccc(C(C)C)cc1OCCN1CCOCC1,0.1,0.1,13.6,51.0*,-10.7,-7.2,
O=c1c2c3c(sc2nc2n1CCCCC2)CCC3,0.3,0.0,-25.8,70.6*,-5.3,0.2,
Cc1ccc(C)c(Nc2nc(NCc3ccco3)nc3nccnc23)c1,-2.0,0.3,-0.9,0.2,.,.,
Cc1ccccc1-c1nc(-c2ccc(Br)cc2)no1,0.8,-0.3,-8.2,0.4,.,.,
CCOC(=O)C(Cl)NNc1ccccc1[N+](=O)[O-] (stereo not given),-0.9,-0.2,-9.4,71.5*,20.0,-1.4,
CN(C)[C@@H]1C(=O)C(C(=O)NCN2CCCC2)=C(O)[C@@]2(O)C(=O)C3=C(O)c4c(O)cccc4[C@@](C)(O)C3CC12 (stereo not given in full),1.2,-0.2,-3.0,72.0*,77.7*,8.1,AlphaScreen DR=>6.48
N#Cc1ccccc1CNC1CCCC1,0.9,-0.3,1.4,36.6,.,.,
O=C(c1ccccc1)c1cccn1CC(=O)N1CCCCCC1,1.0,0.0,2.5,63.4*,10.3,9.9,
O=S(=O)(NCC(c1ccsc1)N1CCCCCC1)c1ccc2c(c1)OCCO2 (stereo not given),-0.6,0.1,-0.4,2.3,.,.,
O=C(CN1CCN(C(=O)CSc2ccc(F)cc2)CC1)c1cccs1,-1.2,0.0,-11.6,79.7*,7.9,15.0,
Cn1c(-c2ccc(Br)cc2)cnc1NCc1cccnc1,-0.1,0.6,2.2,25.9,.,.,
COc1ccccc1CN1CCCCCC1,1.1,-0.1,1.6,17.5,.,.,
c1ccc(CN2CCN(CCOCCOc3ccccc3)CC2)cc1,2.8,0.3,2.6,82.6*,8.8,8.7,
NC(=S)N/N=C/c1cccc(OCc2ccccc2)c1,0.9,-0.5,3.5,1.0,.,.,
COc1ccc(-c2csc3ncnc(NCCN4CCOCC4)c23)cc1,-2.1,0.4,12.8,81.8*,15.9,18.3,
Cc1ccc(-c2csc3nc(CNCCN(C)C)[nH]c(=O)c23)cc1,3.1,-0.8,0.2,95.6*,16.2,83.4*,
